From PubChem BioAssay
PglD inh = blocks C. jejuni PglD acetyltransferase activity; purified PglD enzyme, DTNB colorimetric CoA detection; 360,000 tested, 0.098% active; AID 602405; inhibition, % at 12.5 µM; in the data active = inhibition above about 16%, passing the limit was not always enough; inconclusive = no clear call, values can overlap the other calls
dFosB activator = mouse delta FosB homodimer activation; P13346; purified delta FosB, TAMRA-CDK5 oligo fluorescence polarization; percent of positive-control signal above neutral wells; activation, % at 25 µM; 340,000 tested, 0.99% active;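 active = mean activation above about 17%, with every replicate also reaching it, limit read from the data, passing the limit was not always enough; inconclusive = only one of the two conditions met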
PvdQ acylase = P. aeruginosa PvdQ acylase inhibition; 340,000 tested, 0.063% active; purified PvdQ acylase, fluorescence plate reader; inhibition, % at 10 µM; in the data active = inhibition above about 30%, passing the limit was not always enough; inconclusive = no clear call, values can overlap the other calls;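 also: 0% = vehicle neutral wells and 100% = reference inhibitor wells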
FGF22 binding = binders of recombinant human FGF22 by thermal shift | SYPRO orange fluorescence; percent of sucrose octasulfate shift, DMSO zero | activity (Tm shift, normalised), % at 9.99 µM | 340,000 tested, 1.5% active;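 active = mean Tm shift, scaled 0 neutral to 100 positive control, at about 1.3% or above, every replicate too, limit read from the data; inconclusive = no clear call, values can overlap the other calls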
CDK5 inh = inhibitors of human CDK5/p35 kinase; Q00535+Q15078; Recombinant CDK5/p35, ADP-Glo luminescence, 60 min; inhibition, % at 10 µM; 330,000 tested, 0.01% active; AID 488839;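 active = highest replicate inhibition of at least 50% and at least 75% of replicates reaching 50%; inconclusive = only one of the two criteria met; inactive = both criteria failed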;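 also: plate controls were DMSO neutral control for no effect and GW8510 at 10 µM for full effect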
SIRT5 block = sirtuin-5 (human) deacylase inhibition | 330,000 tested, 1.1% active | inhibition, % at 15 µM | Purified SirT5, succinyl-peptide AMC, trypsin-coupled fluorescence; in the data active = inhibition above about 15%; inconclusive = no clear call, values can overlap the other calls
Active calls of the source: *; ? = inconclusive; · = no result given. Most compounds without a hit are left out; they make up all but 2.8% or so of the library.

SMILES | PglD inh | dFosB activator | PvdQ acylase | FGF22 binding | CDK5 inh | SIRT5 block
Cc1ccc(C(=O)OCC(=O)NCc2cccs2)s1 | 1 | 8 | -5 | 0 | 2 | -2
COc1ccc(CC(=O)Nc2ccc(S(=O)(=O)N3CCN(C)CC3)cc2)cc1 | -4 | -18 | -13 | 0 | 0 | 18*
Cc1c(C(=O)C(=O)NCc2cccs2)c2ccccc2n1C | · | 2 | -8 | 43* | 0 | 2
C[C@H](CO)N1C[C@H](C)[C@H](CN(C)C(=O)NC2CCCCC2)Oc2ncc(-c3cc4ccccc4o3)cc2C1=O | -1 | · | · | -1 | · | 1
COc1cccc(S(=O)(=O)Nc2ccc3c(c2)[C@@H]2C[C@@H](CC(=O)N4CCCCC4)O[C@@H](CO)[C@@H]2O3)c1 | 1 | · | · | 0 | · | -2
COc1ccc(S(=O)(=O)Nc2ccc3c(c2)C(=O)N([C@@H](C)CO)C[C@@H](C)[C@@H](CN(C)C(=O)Nc2ccc(F)cc2)OCCCC[C@@H](C)O3)cc1 | 0 | · | · | 0 | · | 18*
COc1ccc(S(=O)(=O)Nc2ccc3c(c2)C(=O)N([C@@H](C)CO)C[C@@H](C)[C@@H](CN(C)S(=O)(=O)c2cccs2)O3)cc1 | -2 | · | · | -1 | · | 2
COc1ccc(CC(=O)NNC(=O)CCC(=O)Nc2cc(C)ccc2C)cc1 | · | -5 | -3 | 44* | -1 | 4
O=C(NCC1CCCO1)c1ccc2c(=O)n(CC3CCCO3)c(=S)[nH]c2c1 (stereo not drawn) | -1 | -5 | 8 | · | 0 | ·
CCC(=O)N1C[C@@H](C)[C@@H](OC)CN(C)C(=O)c2cc(NC(=O)C3CCOCC3)ccc2OC[C@H]1C | 0 | · | · | 0 | · | ·
O=C1CCCC2=C1C(c1ccccc1)CC(=O)N2c1ccc(F)cc1F (stereo not drawn) | · | -2 | -5 | 43* | 1 | -2
CCN1CCCCC(=N/O)/C(=N/O)CCCC1 | -2 | 3 | -18 | 0 | 1 | 18*
CCNC(=O)C1CCCN(C(=O)c2ccc(OC)c(OC)c2)CC1 (stereo not drawn) | -11 | · | · | 0 | · | 17*
CO[C@H]1CN(C)C(=O)c2cc(NC(=O)NC3CCCCC3)ccc2OC[C@@H](C)N(CCc2ccccc2)C[C@H]1C | 2 | · | · | -1 | · | 10
O=C1CCC(C(=O)N2CCC(CO)CC2)CN1Cc1ccc(Cl)cc1 (stereo not drawn) | 1 | 2 | -19 | 0 | -1 | 0
Cc1cc(=O)[nH]c(CN2CCOCC2)n1 | 5 | -8 | 7 | 43* | 3 | -1
Cc1ccc(S(=O)(=O)N(C)C[C@@H]2Oc3ccc(NC(=O)Cc4cn(C)c5ccccc45)cc3CC(=O)N([C@H](C)CO)C[C@@H]2C)cc1 | 0 | · | · | 0 | · | -4
CC(=O)N1CCN(CC(=O)Nc2ccc(Cl)c(S(=O)(=O)N(C)C)c2)CC1 | · | -4 | 4 | 0 | 0 | -2
O=C(Nc1ccccc1F)C(=Cc1sc(N2CCOCC2)nc1-c1ccccc1)C(=O)Nc1ccccc1F | · | -10 | -1 | 44* | 1 | -1
Cc1ccc(S(=O)(=O)N(C)C[C@H]2OCCCC[C@@H](C)Oc3ccc(NS(=O)(=O)c4ccccc4)cc3C(=O)N([C@@H](C)CO)C[C@H]2C)cc1 | 2 | · | · | 0 | · | 22*
CCCC(=O)N1CC2(C1)CN(S(=O)(=O)c1ccc(C)cc1)[C@H](CO)c1[nH]c3cc(OC)ccc3c12 | · | · | · | · | · | 15*
O=C(CCC(=O)N1CCN(S(=O)(=O)c2ccc(Cl)cc2)CC1)Nc1ccc(Cl)cc1Cl | 6 | -12 | -11 | 43* | -5 | -1
OCCN1CCN(c2ncnc3c2sc2nc(N4CCOCC4)c4c(c23)CCC4)CC1 | · | 20* | -4 | 0 | -13 | -1
CNC(=O)C[C@@H]1CC[C@H]2[C@@H](COC[C@H](O)CN2C(=O)c2ccc3c(c2)OCO3)O1 | -3 | · | · | 0 | · | 2
CCOC(=O)c1cc(C#N)c(SCC(=O)O)[nH]c1=O | · | 0 | 7 | 45* | 0 | -5
CCCNC(=O)N1CCC2(CC1)CN(Cc1ccccc1)[C@@H](CO)c1[nH]c3cc(OC)ccc3c12 | · | · | · | 0 | · | -4
O=C(C[C@@H]1CC[C@H]2[C@@H](COC[C@@H](O)CN2Cc2cc(F)ccc2F)O1)N1CCc2ccccc2C1 | 0 | · | · | 0 | · | 2
CO[C@H]1CN(C)C(=O)c2cc(NC(=O)C3CC3)ccc2OC[C@@H](C)N(Cc2cccc(F)c2)C[C@@H]1C | 1 | · | · | 0 | · | 1
COc1ccc(N2CCN(C(=O)c3cc4cc(Cl)ccc4[nH]3)CC2)cc1 | -6 | -3 | -7 | 0 | 0 | 18*
